# TDP-43 rescue: rescues yeast from TDP-43 toxicity; yeast TDP-43 toxicity rescue, BacTiter-Glo growth, 24 h; Potency, µM (top dose mostly 46.1 µM), usual class: activators; 0.45% of 45,000 active; AID 1347073; active = well fitted activation curve with a large enough effect; also: 0% is about no effect; nearly all actives have a fitted effect of over 55% in size
#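 TDP-43-expressing yeast, pregrown in raffinose, seeded at OD600 0.02 in galactose medium with compound for 24 hr at 30 deg C. Growth read by BacTiter-Glo luminescence, so rescue of toxicity appears as activation.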
# Numbers without * were called inactive; i = inactive. Many of the other results were omitted from the sample, so hits are more common in it than they were. Potency is read from the fitted curve at half-maximal effect.
SMILES,TDP-43 rescue
COc1cccc(C(N)c2nc(-c3cc(F)cc(F)c3)cs2)c1 (stereo not given),i
CC(NC(=O)/C=C/c1ccc(Br)cc1)c1ccccc1 (stereo not given),i
Fc1ccc(-n2c(-c3ccco3)nc3nc4ccccc4nc32)cc1,i
CCNC(=S)Nc1ccc(Cl)cc1,i
O=C(NCC1CCN(C(=O)c2cccc([N+](=O)[O-])c2)CC1)c1cccc([N+](=O)[O-])c1,i
Nc1c(-c2ccccc2)c(CN2CCOCC2)nn1-c1cccc([N+](=O)[O-])c1,i
COC(=O)CCC(=O)N(CCN(C(=O)CCC(=O)OC)c1ccccc1)c1ccccc1,i
O=C(N/N=C/c1ccc(O)c(O)c1)NC12CC3CC(CC(C3)C1)C2,i
NC(=S)N/N=C/c1ccc(C23CC4CC(CC(C4)C2)C3)cc1,7.94µM*
N#C/C(=C\c1ccccc1)C(=O)N1CCN(c2ccccc2F)CC1,i
N#C/C(=C/c1ccc(N2CCOCC2)o1)c1ccc(Br)cc1,14.1µM*
COc1ccccc1-c1cnn2c(NC3CCCC3)cc(C)nc12,i
Cc1[nH]c2ccc(C(=O)N3CCC(C(N)=O)CC3)cc2c1C,i
COc1cccc2c1O/C(=N\O)C(C(=O)Nc1cccc(C)c1C)C2 (stereo not given),i
CC(NC(=O)OCc1ccccc1)C(=O)Oc1cc2oc(=O)cc(-c3ccccc3)c2cc1Cl (stereo not given),4.47µM*
Cc1cc(C)cc(NC(=S)NCC2CCN(C(C)c3ccccc3)C2)c1 (stereo not given),i
NC(=S)N/N=C/c1ccc(-c2ccc(SC(F)F)cc2)o1,i
CN(c1nc2ccccc2nc1Cl)S(=O)(=O)c1ccccc1,12.6µM*
Cn1cc(-c2ccc(C(=O)NCc3cccc(Cl)c3)c3occc23)cn1,i
S=C(NCc1ccc(Cl)cc1)Nc1ccccc1,12.6µM*
COc1ccccc1-c1ccc2c(c1)C(C)(Cc1ccc(Cl)c(Cl)c1)C(=O)N2 (stereo not given),i
CC(O)CNCCCOc1cccc(Oc2ccccc2)c1 (stereo not given),i
COCCNC(=O)C1(C)CCN(C(=O)C2(c3ccc(Cl)cc3)CCCC2)C1 (stereo not given),i
COc1ccc2c(c1)[nH]c1c(=O)n(CCN3CCOCC3)cnc12,i
CCCS(=O)(=O)N1CCN(Cc2ccc([N+](=O)[O-])cc2)CC1,i
SMILES,TDP-43 rescue
COC(=O)c1ccc(N2C(=O)CC(N3CCOCC3)C2=O)cc1 (stereo not given),15.8µM*
O=C(NCc1ccccn1)c1cc(S(=O)(=O)N2CCCCCC2)ccc1Cl,i
O=C(COc1ccc(S(=O)(=O)N2CCOCC2)cc1Cl)NCCCn1ccnc1,i
Cc1ccc2c(COC(=O)c3ccccc3Cl)cc(=O)oc2c1,i
Cc1cc(F)ccc1NCc1ccccc1[N+](=O)[O-],i
O=C(COC(=O)c1c(Cl)ccc(Cl)c1Cl)NCC1CCCO1 (stereo not given),14.1µM*
COc1ccc(N(C(=O)C2CCCCC2)S(=O)(=O)c2cccc3cccnc23)cc1,i
COc1ccccc1N1CCN(C(=O)c2ccc(NS(=O)(=O)c3ccc(C)cc3)cc2)CC1,i
Cc1cc([N+](=O)[O-])ccc1NCc1ccccc1[N+](=O)[O-],i
Cc1ccc(N(CC(=O)NC2CCCC2)C(=O)c2ccc(C)s2)cc1,i
O=C(CCC(=O)Nc1cc(C(F)(F)F)ccc1Cl)N/N=C\c1cc([N+](=O)[O-])ccc1O,i
Cc1csc(NC(=O)[C@@H]2CCCN2C(=O)c2cccs2)n1,i
CC(=O)c1ccc(Sc2nnnn2-c2ccccc2)c([N+](=O)[O-])c1,20µM*
CC(C)c1ccc(/C=C/C(=O)NCCC2=CCCCC2)cc1,i
CC1(C)CC(=O)C2=C(C1)C(c1cn(-c3ccccc3)nc1-c1ccccc1)C(C#N)=C(N)O2 (stereo not given),i
O=C(Cc1cccs1)Nc1cccc(-c2nc3cc4ccccc4cc3[nH]2)c1,i
Cc1cccc(NC(=S)NCCCN2CCOCC2)c1,i
CC1CN(CCOc2ccc([N+](=O)[O-])cc2)CC(C)O1 (stereo not given),i
Cc1ccccc1C(=O)c1cccn1CC(=O)NCc1ccc(Cl)cc1,i
O=[N+]([O-])c1cccc(OCC(O)CN2CCN(S(=O)(=O)c3cc(Cl)ccc3Cl)CC2)c1 (stereo not given),i
Cc1ccc(CN(C(=O)COc2ccc(C)c(C)c2)C2CCS(=O)(=O)C2)o1 (stereo not given),i
COc1ccccc1Oc1ncnc2c1oc1ccccc12,i
COc1ccc(C2Nc3ccccc3C(=O)N2NS(C)(=O)=O)cc1OC (stereo not given),i
CC(C)(C)N1C(=O)Cc2c1nc(N)c1c(N)nc(N3CCCCC3CO)c(C#N)c21 (stereo not given),i
Cc1ccccc1C(=O)Oc1cc(N)n(S(C)(=O)=O)n1,i
SMILES,TDP-43 rescue
COc1ccccc1N1CCN(C(=O)c2ccc3[nH]c4c(c3c2)CCCC4)CC1,17.8µM*
COc1ccc(-c2noc(CN(C(=O)C(C)Oc3ccc(C)cc3)C(C)C)n2)cc1 (stereo not given),20µM*
O=C(Nc1cc(Cl)ccc1Cl)C1Cc2ccccc2O/C1=N\O (stereo not given),11.2µM*
CCOC(=O)C1=C(C)NC(C)=C(C(=O)OCC)C1C(=O)OCC(=O)N(C)C,i
CCOC(=O)c1ccoc1CN1CCN(S(=O)(=O)c2ccc(C)c(C)c2)CC1,i
Cc1ccc(-n2c(C)cc(/C=N/NC(N)=S)c2C)cc1,14.1µM*
CC1(C2CC2)NC(=O)N(CC(=O)N2CCN(c3cccc(C(F)(F)F)c3)CC2)C1=O (stereo not given),i
N/C(=N\OC(=O)c1cccc(Cl)c1)c1cccnc1,11.2µM*
CN(C(=S)Nc1ccc(SC(F)F)cc1)c1ccc(O)cc1,i
Cc1ccc(NC(=O)C2CCCN2S(=O)(=O)c2ccc3c(c2)n(C)c(=O)c(=O)n3C)cc1 (stereo not given),i
C1CC(CN2CCOCC2)CN(Cc2nc(CC3CC3)no2)C1 (stereo not given),i
COc1ccc(NC(=O)CC2SC(=NCC3CCCO3)NC2=O)c([N+](=O)[O-])c1 (stereo not given),i
O=C1CCCN2N=C(SCC(=O)Nc3cccc(F)c3)SC2=N1,i
O=C(c1ccc(C(F)(F)F)cc1)C1CCCN(C(=O)c2cnccn2)C1 (stereo not given),i
C/C(CS(=O)(=O)c1ccc(Cl)cc1)=N/NC(N)=S,i
COc1ccc(C)cc1NC(=O)c1cc2c(s1)-c1ccccc1SC2,i
Clc1nc2ccccc2nc1-c1ccccc1,i
COc1nc(Nc2cccc([N+](=O)[O-])c2)nc(OC)n1,i
COc1ccc(/C=N/NC(=O)Cn2cnc3c2c(=O)n(C)c(=O)n3C)cc1,i
COc1ccc(CNC(=O)CSc2cc(=O)n(C)c3ccccc23)cc1,i
COc1ccc(Br)cc1C(=O)Nc1ccc(C(=O)O)cc1,4.47µM*
O=C(CCCSc1ccc(Cl)cc1)Nc1ccccc1O,11.2µM*
Cc1cccc(Nc2nnc(SCC(=O)Nc3ccccc3[N+](=O)[O-])s2)c1C,17.8µM*
Cc1[nH]c2ccccc2c1C(C[N+](=O)[O-])c1cccc(O)c1 (stereo not given),i
CN1CCN(S(=O)(=O)c2ccc(NCc3ccc4c(c3)OCO4)nc2)CC1,i
O=C(c1cc(-c2ccccc2O)on1)N1CCCCC1,i
Cc1ccc(S(=O)(=O)Cn2nnnc2C(CC(C)C)N2CCN(C)CC2)cc1 (stereo not given),i
